This passage reports activation and inhibition results from PubChem BioAssay.

Assay [1] has as its system HIV-1 integrase (multimerization). Briefly: stimulation of HIV-1 integrase oligomerization – biochemical, TR-FRET, counter-screen for LEDGF/p75 integration inhibitor project (AID 1053131; in the data active = activation above about 8.9%). Conditions: TR-FRET HIV-1 integrase multimerization, at 7.7 µM, hits give high values. A general note: In TR-FRET formats the signal depends on donor and acceptor labels being close together.

A short description of assay [2]: compounds disturbing TR-FRET signal readout – biochemical, HIV-1 IN multimerization, artefact control for LEDGF/p75-dependent integration inhibitor project, confirmation (AID 1053135;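 active = inhibition above the mean over all tested compounds plus 3 SD, which no compound reached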;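 also: 0% = integrase with antibodies and DMSO and 100% = antibodies without integrase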). The following applies: TR-FRET optical interference counterscreen, at 7.7 µM, hits give high values.
The subject of assay [3] is HIV-1 integrase / human LEDGF/p75 complex. Put plainly: blockers of LEDGF/p75-dependent integrase activity – biochemical, TR-FRET, confirmation (AID 1053136). Conditions: TR-FRET LEDGF/p75-dependent HIV-1 integration, at 3.7 µM, hits give high values.
Assay [4] deals with Peroxisome proliferator-activated receptor gamma (Homo sapiens) (UniProt P37231). Put plainly: retested PPARg-SRC-2 recruitment enhancers – biochemical, HTS, confirmation (AID 1297; in the data active = activation above about 22%;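 also: 0% = vehicle alone and 100% = reference agonist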). Conditions: biochemical SRC-2 recruitment by PPARgamma; at 8 µM; hits give high values.
Assay [5] has the same target. Briefly: retest of SRC-1 recruitment enhancers for PPARgamma – biochemical, confirmation (AID 1300; in the data active = activation above about 20%;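 also: 0% = vehicle wells and 100% = reference agonist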). Conditions: PPARgamma–SRC-1 coactivator recruitment biochemical assay; at 8 µM; hits give high values.
Assay [6] has as its target Peroxisome proliferator-activated receptor gamma (Homo sapiens) + Nuclear receptor coactivator 3 (Homo sapiens) (UniProt P37231+Q9Y6Q9). Briefly: agonists promoting SRC-3 binding to PPARgamma – biochemical, confirmation (AID 1301; in the data active = activation above about 24%;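 also: 0% = vehicle wells and 100% = reference agonist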). Conditions: biochemical PPARgamma-SRC-3 coactivator recruitment, agonist mode; at 8 µM; hits give high values.
Assay [7] has as its target Glutathione S-transferase omega-1 (Homo sapiens) (UniProt P78417). Briefly: recombinant GSTO1 blockers, retest – biochemical, fluorescence polarization, triplicate, counter-screen for RBBP9 inhibitor project, confirmation (AID 2176;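 active = inhibition above the primary screen's cutoff, its mean inhibition plus 3 SD, cut at about 35% in these data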;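 also: loss of polarization as inhibitors block binding of rhodamine sulfonate ester activity probe; 0% = GSTO1 with DMSO and 100% = wells lacking GSTO1 enzyme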). The following applies: recombinant GSTO1, probe fluorescence polarization; at 5.96 µM; hits give high values. Background: Fluorescence polarisation rises when a labelled molecule tumbles more slowly, as on binding a larger partner.

In assay [8] the target is Platelet-activating factor acetylhydrolase (Homo sapiens) (UniProt Q13093). Briefly: inhibition of plasma PAF acetylhydrolase – biochemical, fluorescence polarization, human, confirmation (AID 463230;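 active = mean inhibition of the triplicate above the hit cutoff set for the earlier primary screen, cut at about 25% in these data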;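 also: 0% = enzyme with DMSO and 100% = wells lacking pPAFAH enzyme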). The following applies: recombinant pPAFAH, FP-Rh probe fluorescence polarization; at 3.39 µM; hits give high values.
Assay [9] deals with Protein-arginine deiminase type-4 (Homo sapiens) (UniProt Q9UM07). Put plainly: protein arginine deiminase 4 blockade, retest – biochemical, fluorescence polarization, confirmation (AID 488796;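 active = mean inhibition across replicates above the hit cutoff set by the earlier primary screen, cut at about 15% in these data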;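 also: inhibitors block active-site labeling by the probe so polarization falls; 0% = PAD4 with probe and DMSO and 100% = probe without PAD4 enzyme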). Conditions: recombinant PAD4, RCA probe fluorescence polarization; at 6.36 µM; hits give high values.
For assay [10], the target named is Serine protease HTRA1 (Homo sapiens) (UniProt Q92743). Briefly: confirming inhibition of human HTRA1 – biochemical, fluorescence polarization, confirmation (AID 540248;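 active = mean inhibition over three repeats above a set limit taken from the earlier primary screen, cut at about 37% in these data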;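 also: 0% = HTRA1 with DMSO and 100% = wells lacking HTRA1; inhibitors block probe binding so polarization drops and inhibition rises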). The following applies: recombinant HTRA1, FP-rhodamine activity-based probe, at 5.96 µM, hits give high values.
Assay [11] in a line: BSA probe fluorescence interference – biochemical, TAMRA-labeled BSA, counter-screen for TCR-CD3 interaction inhibitor project (AID 652035; in the data active = inhibition above about 23%;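 also: 0% = buffer low control and 100% = reference high control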). Conditions: TAMRA-labeled BSA probe fluorescence counterscreen; at 9.4 µM; hits give high values. On the technique in general: Counterscreens check selectivity or assay interference.
In assay [12] the test system is T-cell receptor (TCR)-CD3 interaction, human. Briefly: blockers of TCR binding to CD3 – biochemical, fluorescence, TAMRA-labeled TCR probe, confirmation (AID 652036; in the data active = inhibition above about 19%). Conditions: TAMRA-labeled TCR probe fluorescence binding assay; at 9.4 µM; hits give high values.
For assay [13], the target named is (Lyso)-N-acylphosphatidylethanolamine lipase (Mus musculus) (UniProt Q8VD66). Put plainly: mouse ABHD4 hydrolase blockers, triplicate – biochemical, fluorescence polarization, confirmation (AID 720658;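 active = mean inhibition across replicates above the hit cutoff set in the primary screen, cut at about 30% in these data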;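 also: 0% = wild-type ABHD4 with DMSO and 100% = catalytically dead S159A mutant with DMSO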). Conditions: purified mABHD4, FP-Rh probe fluorescence polarization; at 8.92 µM; hits give high values.
Assay [14] in a line: suppression of KLF5 promoter-driven luciferase – DLD-1 cells, luminescence, confirmation (AID 1834;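 active = inhibition above a set limit taken from the earlier primary screen, cut at about 63% in these data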;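 also: 0% = DMSO wells and 100% = LY294002 at 200 µM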). The following applies: DLD-1 KLF5 promoter firefly luciferase reporter, at 4 µM, hits give high values.
Assay [15] is described as follows: IEC-6 intestinal cell killing – luminescence, triplicate, cytotoxicity control for KLF5 inhibitor project (AID 1905; in the data active = inhibition above about 23%;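 also: cells exposed to compounds for 48 hours before viability read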). The following applies: IEC-6 rat intestinal cells, viability luminescence; at 4 µM; hits give high values.
Assay [16] in a line: reduced OD of T4-infected AddAB+ E. coli – absorbance, E. coli V3065, T4 phage, triplicate, AddAB inhibitor project, confirmation (AID 488942;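 active = mean inhibition above a set limit taken from the earlier primary screen, cut at about 13% in these data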;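 also: higher means less bacterial growth since AddAB block lets phage replicate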). Conditions: E. coli V3065 expressing H. pylori AddAB, at 11.9 µM, hits give high values, T4 phage with gene 2 nonsense mutations.
Assay [17] is described as follows: reduced OD of phage-infected RecBCD+ V66 E. coli – absorbance, mutant T4 phage, counter-screen for AddAB inhibitor project (AID 488955;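 active = mean inhibition above the mean of solvent-only control wells plus 3 SD, cut at about 4% in these data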;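 also: optical density read after an 18 h incubation at 37 °C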). Conditions: OD growth, at 11.9 µM, hits give high values.
The nature of assay [18]: bacterial growth inhibitors – absorbance, counter-screen for AddAB inhibitor project, confirmation (AID 488956; in the data active = inhibition above about 25%). The following applies: bacterial viability, absorbance (AddAB counterscreen); at 11.9 µM; hits give high values.
Assay [19] can be described thus: reduced OD of V66 E. coli with T4 gene 2 phage – absorbance, RecBCD inhibitor project, confirmation (AID 651982;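 active = mean inhibition over triplicates exceeding the hit threshold derived in the original primary screen, cut at about 11% in these data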). Conditions: E. coli V66 + T4 2- phage, growth OD; at 11.9 µM; hits give high values.
Assay [20] in a line: bacterial growth inhibition – absorbance, high throughput, counter-screen for RecBCD inhibitor project (AID 651983; in the data active = inhibition above about 20%;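 also: E. coli strain V66 grown with compound alone and no phage infection; 0% = bacteria with DMSO vehicle only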). Conditions: E. coli viability, absorbance (OD) growth; at 11.9 µM; hits give high values.
The nature of assay [21]: reduced optical density, T4-challenged addAB+ bacteria – absorbance, E. coli V3065, T4 phage, counter-screen for RecBCD inhibitor project, confirmation (AID 651984;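 active = mean inhibition above the solvent-only control wells' mean plus 3 SD, cut at about 22% in these data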;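 also: higher means less bacterial growth from phage killing when AddAB is blocked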). Conditions: E. coli expressing H. pylori AddAB + T4 phage, OD growth; at 11.9 µM; hits give high values; gene 2 mutant T4, recBCD-deleted host.
Assay [22] concerns Fam108b (Abhd17b) serine hydrolase [Mus musculus]. Put plainly: inhibition of Fam108b (Abhd17b) hydrolase – biochemical, fluorescence polarization, triplicate, counter-screen for RBBP9 inhibitor project, confirmation (AID 1978;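 active = inhibition above a limit from the primary screen, the mean over all compounds plus 3 SD, cut at about 19% in these data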;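 also: 0% = median of active Fam108b wells and 100% = catalytically dead S170A mutant; inhibitors free the probe so polarization falls as inhibition rises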). Conditions: recombinant Fam108b, FP-Rh probe fluorescence polarization; at 9.51 µM; hits give high values.
For assay [23], the target named is Oxysterols receptor LXR-beta (Homo sapiens) (UniProt P55055). Briefly: nonspecific reporter activation via LXR – cell-based, luminescence, HEK293, H. contortus campaign, counter-screen for hcDAF-12 agonist project, confirmation (AID 743027;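 active = mean percent activation of the reporter above a cutoff set as the average over tested compounds plus their standard deviation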). Conditions: HEK293 Gal4-LXR tk-luc reporter, 24 h, at 6.8 µM, hits give high values, normalized: DMSO 0%, positive control 100%.

Assay [24] concerns Nuclear hormone receptor DAF-12 (Haemonchus contortus). Put plainly: hcDAF-12 luciferase reporter activation, retest – cell-based, luminescence, HEK293, lit1-tk-luc, triplicate, confirmation (AID 743032;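 active = mean activation across triplicate tests above the threshold derived from the earlier primary screen, cut at about 5.5% in these data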;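 also: 0% = DMSO only wells and 100% = 3 µM Δ7-dafachronic acid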). Conditions: HEK293 hcDAF-12 lit1-tk-luc reporter, at 6.8 µM, hits give high values, % of Δ7-dafachronic acid response.
Assay [25] addresses Nuclear receptor coactivator 1 (Homo sapiens) (UniProt Q15788). Put plainly: NCOA1 GAL4-fusion reporter inhibition – cell-based, luminescence, quadruplicate, confirmation (AID 588820;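 active = mean inhibition above 46.68%, the untreated control wells mean plus 3 SD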;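 also: 0% = DMSO wells and 100% = gossypol 36 µM treated wells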). Conditions: HEK293 GAL4-SRC1 luciferase reporter, at 3.6 µM, hits give high values.
A short description of assay [26]: repression of VP16-driven luciferase reporter – cell-based, luminescence, high throughput, counter-screen for SRC1 inhibitor project (AID 588824; in the data active = inhibition above about 25%). Conditions: cell-based VP16 transactivation luciferase luminescence; at 3.6 µM; hits give high values.

A number with no mark means an inactive call. Some of the results follow. Calls of active or inactive are those of the source. Rule as the data show it, unless noted: active = inhibition above about 14%; inactive = the rest.

Sequence of Protein-arginine deiminase type-4 (Homo sapiens) (Q9UM07 whole entry, looked up): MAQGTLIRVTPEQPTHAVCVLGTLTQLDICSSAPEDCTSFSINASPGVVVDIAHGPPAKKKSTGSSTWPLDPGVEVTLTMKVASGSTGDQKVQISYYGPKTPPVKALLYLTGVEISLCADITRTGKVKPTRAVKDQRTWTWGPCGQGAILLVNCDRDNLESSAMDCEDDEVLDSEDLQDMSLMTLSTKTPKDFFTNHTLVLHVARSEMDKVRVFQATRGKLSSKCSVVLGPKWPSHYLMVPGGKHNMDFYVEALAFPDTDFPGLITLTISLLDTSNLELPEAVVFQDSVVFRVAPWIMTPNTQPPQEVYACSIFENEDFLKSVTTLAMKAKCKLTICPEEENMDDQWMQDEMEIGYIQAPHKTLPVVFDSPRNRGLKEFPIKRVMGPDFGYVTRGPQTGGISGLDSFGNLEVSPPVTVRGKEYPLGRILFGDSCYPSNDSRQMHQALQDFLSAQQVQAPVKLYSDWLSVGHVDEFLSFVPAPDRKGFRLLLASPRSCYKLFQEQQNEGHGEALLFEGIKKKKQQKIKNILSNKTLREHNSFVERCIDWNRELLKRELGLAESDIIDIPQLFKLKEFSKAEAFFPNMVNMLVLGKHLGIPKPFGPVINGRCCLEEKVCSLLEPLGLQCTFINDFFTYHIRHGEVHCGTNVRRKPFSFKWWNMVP
Sequence of (Lyso)-N-acylphosphatidylethanolamine lipase (Mus musculus) (Q8VD66 whole entry, looked up): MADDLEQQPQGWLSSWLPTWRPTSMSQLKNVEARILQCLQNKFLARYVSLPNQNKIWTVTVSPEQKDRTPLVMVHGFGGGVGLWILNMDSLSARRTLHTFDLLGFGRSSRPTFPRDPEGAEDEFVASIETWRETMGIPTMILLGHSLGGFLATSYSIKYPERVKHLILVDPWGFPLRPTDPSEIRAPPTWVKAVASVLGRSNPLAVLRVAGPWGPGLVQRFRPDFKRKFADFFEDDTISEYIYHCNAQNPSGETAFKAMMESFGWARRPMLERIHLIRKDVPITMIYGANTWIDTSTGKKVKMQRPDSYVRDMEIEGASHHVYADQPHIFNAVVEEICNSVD
Sequence of Glutathione S-transferase omega-1 (Homo sapiens) (P78417 whole entry, looked up): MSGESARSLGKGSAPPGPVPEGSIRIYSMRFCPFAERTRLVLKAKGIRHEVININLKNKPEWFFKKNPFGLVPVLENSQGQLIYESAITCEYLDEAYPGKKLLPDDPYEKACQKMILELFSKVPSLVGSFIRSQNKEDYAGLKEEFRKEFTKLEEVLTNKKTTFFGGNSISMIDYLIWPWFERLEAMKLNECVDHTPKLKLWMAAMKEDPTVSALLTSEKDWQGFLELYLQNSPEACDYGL
Sequence of Platelet-activating factor acetylhydrolase (Homo sapiens) (Q13093 whole entry, looked up): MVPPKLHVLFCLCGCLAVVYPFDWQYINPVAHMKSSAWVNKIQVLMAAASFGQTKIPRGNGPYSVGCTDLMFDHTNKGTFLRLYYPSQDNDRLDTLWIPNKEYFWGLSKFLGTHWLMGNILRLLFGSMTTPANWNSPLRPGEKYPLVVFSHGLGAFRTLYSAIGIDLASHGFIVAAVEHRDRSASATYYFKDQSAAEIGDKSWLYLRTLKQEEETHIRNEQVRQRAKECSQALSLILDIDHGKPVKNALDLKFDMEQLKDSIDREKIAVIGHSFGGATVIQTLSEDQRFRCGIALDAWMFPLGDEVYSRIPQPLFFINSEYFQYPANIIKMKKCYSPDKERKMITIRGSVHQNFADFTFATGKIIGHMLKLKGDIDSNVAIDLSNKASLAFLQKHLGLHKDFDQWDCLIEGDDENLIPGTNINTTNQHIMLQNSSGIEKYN
Sequence of Peroxisome proliferator-activated receptor gamma (Homo sapiens) (P37231 whole entry, looked up): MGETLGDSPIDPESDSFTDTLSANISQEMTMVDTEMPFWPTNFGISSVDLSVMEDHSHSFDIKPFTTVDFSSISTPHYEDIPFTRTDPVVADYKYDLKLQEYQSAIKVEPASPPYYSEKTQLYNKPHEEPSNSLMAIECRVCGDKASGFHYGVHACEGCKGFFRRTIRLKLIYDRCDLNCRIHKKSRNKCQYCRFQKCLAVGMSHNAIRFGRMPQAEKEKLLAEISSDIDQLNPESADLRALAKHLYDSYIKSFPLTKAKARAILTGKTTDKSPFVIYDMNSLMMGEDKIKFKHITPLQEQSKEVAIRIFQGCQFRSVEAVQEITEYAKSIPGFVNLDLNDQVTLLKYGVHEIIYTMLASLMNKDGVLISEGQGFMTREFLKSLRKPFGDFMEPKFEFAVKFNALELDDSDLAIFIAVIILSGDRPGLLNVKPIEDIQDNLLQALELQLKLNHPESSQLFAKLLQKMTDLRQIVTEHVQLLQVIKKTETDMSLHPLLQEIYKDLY
Sequence of Nuclear receptor coactivator 1 (Homo sapiens) (Q15788 whole entry, looked up, the tested form may be a part): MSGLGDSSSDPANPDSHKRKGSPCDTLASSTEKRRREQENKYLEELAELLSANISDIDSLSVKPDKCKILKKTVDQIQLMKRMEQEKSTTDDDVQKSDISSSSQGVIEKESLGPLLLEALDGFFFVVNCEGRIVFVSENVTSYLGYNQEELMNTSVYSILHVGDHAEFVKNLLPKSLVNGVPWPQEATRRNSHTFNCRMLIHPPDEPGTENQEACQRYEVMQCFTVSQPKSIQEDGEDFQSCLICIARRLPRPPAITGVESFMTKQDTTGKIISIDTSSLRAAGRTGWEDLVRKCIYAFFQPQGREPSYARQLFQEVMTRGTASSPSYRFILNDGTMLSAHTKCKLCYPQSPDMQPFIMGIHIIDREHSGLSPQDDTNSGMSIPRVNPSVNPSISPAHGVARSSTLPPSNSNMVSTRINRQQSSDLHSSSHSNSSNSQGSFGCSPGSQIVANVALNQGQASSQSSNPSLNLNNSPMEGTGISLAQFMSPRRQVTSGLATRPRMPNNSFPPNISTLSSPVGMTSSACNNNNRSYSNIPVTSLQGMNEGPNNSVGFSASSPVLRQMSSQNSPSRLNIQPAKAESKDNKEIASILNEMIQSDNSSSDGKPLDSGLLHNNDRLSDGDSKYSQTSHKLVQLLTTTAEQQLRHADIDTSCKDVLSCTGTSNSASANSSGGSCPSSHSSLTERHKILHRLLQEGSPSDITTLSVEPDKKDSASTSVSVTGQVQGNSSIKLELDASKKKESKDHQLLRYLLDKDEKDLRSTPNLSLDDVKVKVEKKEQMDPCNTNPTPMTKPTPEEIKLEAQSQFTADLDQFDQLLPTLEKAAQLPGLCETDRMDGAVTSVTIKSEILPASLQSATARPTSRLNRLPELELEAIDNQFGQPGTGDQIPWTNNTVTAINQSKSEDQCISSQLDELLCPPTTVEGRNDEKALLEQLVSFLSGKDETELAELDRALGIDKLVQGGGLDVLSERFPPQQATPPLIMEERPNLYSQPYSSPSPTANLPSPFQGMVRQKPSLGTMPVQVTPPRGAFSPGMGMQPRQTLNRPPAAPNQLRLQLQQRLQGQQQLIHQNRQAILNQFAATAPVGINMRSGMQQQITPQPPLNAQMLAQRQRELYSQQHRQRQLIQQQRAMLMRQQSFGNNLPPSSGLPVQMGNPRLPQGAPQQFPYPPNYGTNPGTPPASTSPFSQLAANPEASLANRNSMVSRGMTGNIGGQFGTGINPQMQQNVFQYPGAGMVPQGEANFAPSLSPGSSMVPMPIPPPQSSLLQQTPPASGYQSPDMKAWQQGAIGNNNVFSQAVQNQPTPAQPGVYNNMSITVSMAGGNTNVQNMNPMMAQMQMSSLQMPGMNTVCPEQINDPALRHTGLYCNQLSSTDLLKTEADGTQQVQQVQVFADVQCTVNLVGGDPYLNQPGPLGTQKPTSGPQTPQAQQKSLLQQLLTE
Sequence of Oxysterols receptor LXR-beta (Homo sapiens) (P55055 whole entry, looked up, the tested form may be a part): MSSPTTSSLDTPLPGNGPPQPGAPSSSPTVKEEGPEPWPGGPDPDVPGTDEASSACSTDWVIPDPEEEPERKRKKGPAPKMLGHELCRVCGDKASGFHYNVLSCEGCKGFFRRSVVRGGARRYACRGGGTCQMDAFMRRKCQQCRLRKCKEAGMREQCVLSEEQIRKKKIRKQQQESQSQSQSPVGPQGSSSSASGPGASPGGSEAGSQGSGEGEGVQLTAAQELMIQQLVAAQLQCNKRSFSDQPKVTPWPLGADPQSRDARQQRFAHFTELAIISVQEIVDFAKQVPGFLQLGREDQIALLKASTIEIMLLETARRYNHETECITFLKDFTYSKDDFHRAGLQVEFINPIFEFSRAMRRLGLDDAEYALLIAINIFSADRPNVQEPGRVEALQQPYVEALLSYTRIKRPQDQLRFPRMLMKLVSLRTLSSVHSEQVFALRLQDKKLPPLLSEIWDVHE

What is called inhibition is the relative decrease from the control value, in per cent. For `Cc1ccc(-c2nn(-c3ccccc3)cc2/C=C2\SC(=S)N(CCCCCC(=O)O)C2=O)o1`, in [1], the activation was 97.9% (active). Moreover, the inhibition in [2] is -492%; in assay [3], 41.5% (active).
Regarding `C=CCN1C(=O)C(O)(CC(=O)c2ccccn2)c2ccccc21` (stereo not drawn), the activation in [1] was 0.97%. Besides, the inhibition in [2] was -4.84%; in assay [3], 0.38%.
With `Cc1ccc(C(=O)N/C(=C/c2cccs2)C(=O)N2CCCCC2)cc1`, the activation in [1] is -0.16%. For the same compound, the results for the inhibition in assay [2] and in assay [3] were 0.87% and 0.33%, respectively.
As to `CN(C)c1ccc(N/C=C/C(=O)C(F)(F)F)cc1`, the activation in [4] was 21.7%; in assay [5] it was 15.3%; in [6], 12.7%; in [1], 14.5% (active). For the same compound, the inhibition was 6.83% in assay [7]; -0.71% in [8]; 1.99% in assay [9]; 5.14% in assay [10]; 0.92% in assay [11]; 2.09% in [12]. In addition, the inhibition in [13] was 2.7%; in [2], -51.7%; in assay [3] it was 0%.
With `Oc1cccc(/C=N/Nc2ccc(Cl)nn2)c1O`, the inhibition is 93.5% (active) in assay [14]; 0.35% in assay [15]; 7.85% in assay [7]; 29.2% (active) in [8]; 42.9% (active) in assay [16]; 15.7% (active) in assay [17]. Besides, the inhibition is 20.9% in assay [18]; 7.26% in [19]; 9.97% in [20]; 26% (active) in [21]; -36.1% in assay [2]; 10.1% in [3]. In addition, in assay [1], the activation was 10.1% (active).
As to `O=S(=O)(Nc1ccc(O)c2ccccc12)c1ccc(OC(F)(F)F)cc1`, the inhibition in [7] was 38.2% (active); in [9], 15% (active); in [2], -5.75%; in assay [3], 8.79%. Further, in assay [1], the activation was 1.57%.
As for `CN(CC(=O)Nc1ccc(S(=O)(=O)N2CCCC2)cc1)Cc1ccc(Cl)c(Cl)c1`, in [1], the activation was 3.77%. Also, the results for the inhibition in assay [2] and in assay [3] were -13.1% and 5.4%, respectively.
On the same counts, the results for `Cc1ccc(C(=O)N2CCCc3ccccc32)c(Cl)c1` are -0.4%, 2.02% and 1.35%.
With `Cc1ccc(C(=O)NC(=S)Nc2ccc3[nH]c(=O)[nH]c3c2)cc1C`, in assay [1], the activation was -3.75%. Further, the figures for the inhibition in assay [2] and in assay [3] were 19% and 14.8% (active), respectively.
Consider `COc1ccc(C2CC(c3cccs3)=NN2C(=O)COC(=O)c2cc3ccccc3cc2O)cc1OC` (stereo not drawn), for which the activation in assay [1] is -0.23%. For the same compound, the inhibition in assay [2] is 1.12%; in assay [3], -6.48%.
In the case of `c1ccc(C2=Nc3cccc4cccc(c34)N2)cc1`, the inhibition in [22] was 6.39%; in [2] it was -16.1%; in assay [3], 8.24%. Moreover, the activation in [23] was -0.31%; in [24] it was 3.48%; in assay [1], 4.54%.
Turning to `O=C1OC(/C=C/c2ccccc2)=NC/1=C/c1ccco1`, in assay [1], the activation is -0.93%. The inhibition in assay [2] was 4.71%; in assay [3], -2.29%.
Turning to `O=C(c1cccc(C(F)(F)F)c1)N1CC[C@H]2[C@H](CCCN2Cc2cc(F)cc(F)c2)C1`, the activation in [1] was 0.05%. Moreover, the figures for the inhibition in assay [2] and in assay [3] were -0.14% and -8.63%, respectively.
As to `CCN(CC)CCOc1ccc2c(c1)C(=NNC(=O)c1ccccn1)c1cc(OCCN(CC)CC)ccc1-2`, in [1], the activation was 2.34%. Besides, the inhibition in [2] is -8.61%; in assay [3] it was 6.51%.
On the same counts, the results for `COC(=O)C1=C(C)N(C)C(=O)NC1c1ccc([N+](=O)[O-])o1` (stereo not drawn) are 0.76%, -3.75% and 0.3%.
Turning to `CC(C)Cn1c(N)c(C(=O)NCc2cccs2)c2nc3ccccc3nc21`, the inhibition is -4.29% in assay [7], -13.3% in assay [2] and -3.17% in assay [3]. Moreover, the activation in [1] was 3.66%.
Consider `Cc1ccc(C(=O)OC(C)CN2CCOCC2)cc1` (stereo not drawn), for which, in assay [1], the activation is 0.25%. Further, the inhibition was -1.23% in assay [2] and -2.32% in [3].
Turning to `CC(=O)c1nc2ccccc2n1Cc1ccccc1`, the activation in assay [1] was -0.46%. The figures for the inhibition in [2] and in assay [3] were 2.34% and -4.4%, respectively.
The corresponding values for `COc1ccccc1-c1cc(C(=O)NCCCn2ccnc2)no1` are 1.02%, -3.78% and -0.05%.
For the compound `Cc1oc2c(c1C(=O)N1CCOCC1)C(=O)c1ccccc1C2=O`, the inhibition is 29.9% in assay [7]; -13.7% in [25]; 6.29% in assay [26]; 11.3% in assay [2]; 20.2% (active) in [3]. Moreover, the activation in assay [1] is -2.24%.
Take `Nc1ccc2nc3c(=O)[nH]c(=S)[nH]c3nc2c1`: the inhibition in [22] is 44.2% (active); in assay [7], 62% (active); in [8] it was 32.2% (active); in [9], 45.3% (active); in [11], 10.6%; in [12], 120% (active). Besides, the inhibition in assay [13] was 53.5% (active); in [2], -245%; in assay [3] it was 83% (active). Besides, the activation in [1] is 48.6% (active).
Consider `Oc1ccc(N=Cc2sc3ccccc3c2Cl)cc1`, for which the inhibition in [7] was 12.2%; in assay [9] it was 3%; in assay [10], 50.3% (active); in [11] it was 13.2%; in [12] it was 7.56%; in assay [13], -6.63%. The inhibition was -37.1% in assay [2] and 55.2% (active) in assay [3]. Also, the activation in assay [1] was 10.4% (active).
